# Sampled rows, rich in hits. Any-hit rate of the full collection: about 2.8%.
# PvdQ acylase: P. aeruginosa PvdQ acylase inhibitors, primary screen, biochemical, fluorescence, plate reader and imaging, single point | PvdQ acylase [Pseudomonas aeruginosa LESB58] | purified PvdQ acylase | inhibition, % at 10 µM | hit rate 0.063% among 340,000 | AID 488965, 2010; in the data active means inhibition above about 30%, passing the limit was not always enough;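 further: 0% = vehicle neutral wells and 100% = reference inhibitor wells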
# PglD DTNB: C. jejuni PglD acetyltransferase inhibitors, primary screen, biochemical, DTNB colorimetric, single point. UDP-N-acetylbacillosamine N-acetyltransferase PglD (Campylobacter jejuni). inhibition, % at 12.5 µM. hit rate 0.098% among 360,000. AID 602405, 2012. purified PglD enzyme, DTNB colorimetric CoA detection; in the data active means inhibition above about 16%, passing the limit was not always enough
# SIRT5 inh: SIRT5 desuccinylase inhibitors, primary screen, biochemical, fluorescence imaging, single point, set 5 | Purified SirT5, succinyl-peptide AMC, trypsin-coupled fluorescence | inhibition, % at 15 µM | hit rate 1.1% among 330,000 | NAD-dependent protein deacylase sirtuin-5, mitochondrial (Homo sapiens), Q9NXA8 | AID 652115, 2013; in the data active means inhibition above about 15%
# CDK5 inh: inhibitors of human CDK5/p35 kinase, primary screen, biochemical, single concentration; hit rate 0.01% among 330,000; inhibition, % at 10 µM; Recombinant CDK5/p35, ADP-Glo luminescence, 60 min; Cyclin-dependent kinase 5 (Homo sapiens) + Cyclin-dependent kinase 5 activator 1 (Homo …;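 active means highest replicate inhibition of at least 50% and at least 75% of replicates reaching 50%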;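 further: plate controls were DMSO neutral control for no effect and GW8510 at 10 µM for full effect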
# dFosB act: activators of delta FosB homodimer, primary screen, biochemical, fluorescence polarization, TAMRA-CDK5 oligo, single point | purified delta FosB; percent of positive-control signal above neutral wells | activation, % at 25 µM | hit rate 0.99% among 340,000 | AID 493131, 2011;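 active means mean activation above about 17%, with every replicate also reaching it, limit read from the data, passing the limit was not always enough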
# Target sequence (P13346 whole entry, looked up): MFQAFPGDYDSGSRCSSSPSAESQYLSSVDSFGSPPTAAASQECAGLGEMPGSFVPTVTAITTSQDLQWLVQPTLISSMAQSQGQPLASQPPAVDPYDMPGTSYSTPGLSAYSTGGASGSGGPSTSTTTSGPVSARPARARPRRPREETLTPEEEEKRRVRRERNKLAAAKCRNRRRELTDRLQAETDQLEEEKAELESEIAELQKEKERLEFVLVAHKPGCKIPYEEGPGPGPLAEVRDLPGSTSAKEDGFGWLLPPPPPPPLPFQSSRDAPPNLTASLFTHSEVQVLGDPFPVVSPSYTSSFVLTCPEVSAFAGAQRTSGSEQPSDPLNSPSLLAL
# FGF22 binding: binders of human FGF22 protein, primary screen, FGF22 synaptogenesis inhibitor project, biophysical, thermal shift, single point; recombinant FGF22 thermal shift, SYPRO orange fluorescence; percent of sucrose octasulfate shift, DMSO zero; activity (Tm shift, normalised), % at 9.99 µM; hit rate 1.5% among 340,000; AID 651658, 2012;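 active means mean Tm shift, scaled 0 neutral to 100 positive control, at about 1.3% or above, every replicate too, limit read from the data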
# Target sequence (Q9HCT0 whole entry, looked up): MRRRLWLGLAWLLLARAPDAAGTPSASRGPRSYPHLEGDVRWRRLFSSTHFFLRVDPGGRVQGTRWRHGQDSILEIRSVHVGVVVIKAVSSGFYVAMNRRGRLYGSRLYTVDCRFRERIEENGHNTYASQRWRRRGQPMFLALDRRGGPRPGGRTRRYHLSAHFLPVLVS
# Starred values were filed as active, the others as inactive; ? = inconclusive; . = no result given.
SMILES,PvdQ acylase,PglD DTNB,SIRT5 inh,CDK5 inh,dFosB act,FGF22 binding
Cc1ccccc1N1CC(C(=O)O)CC1=O (stereo not drawn),-6.2,4.6,28.7*,0.1,0.4,-0.1
CCCC#Cc1ccc2c(c1)O[C@H](CN(C)C(=O)c1ccccc1F)[C@H](C)CN([C@@H](C)CO)S2(=O)=O,.,-2.1,18.8*,.,.,-0.9
Cc1noc(C)c1CSc1nc2sc(C)c(C)c2c(=O)n1C1CCCC1,11.3,2.6,34.9*,-0.3,-3.3,.
Cc1cccc(-c2ccc([C@H]3[C@H](CO)N4C(=O)CN(C(=O)NC5CCCCC5)C[C@@H]34)cc2)c1,.,.,-0.8,.,.,.
Cc1cc(C)cc(NC(=O)CSc2nnc(Cn3c(=O)sc4ccccc43)n2C)c1,1.2,-5.8,.,-0.2,-3.5,43.3*
Cc1cccc(S(=O)(=O)N[C@@H]2CC[C@@H](CCNS(=O)(=O)c3ccccc3F)O[C@H]2CO)c1,.,0.1,0.5,.,.,-0.7
CCC(=O)N1CC[C@@H]2[C@@H](CO)Nc3ccc(C#Cc4cccnc4)cc3[C@@H]21,.,-0.4,18.9*,.,.,0.5
CCN(CC)C(=O)C1=C(C)N(Cc2ccccc2)C(=O)C(CC(=O)NCc2ccco2)C1 (stereo not drawn),.,-1.4,.,.,.,43.1*
Cc1cc(C(=O)Nc2cccc3c2O[C@H](CN(C)CC2CC2)[C@H](C)CN([C@H](C)CO)C3=O)n(C)n1,.,-2.7,16.3*,.,.,0.0
O=C1c2ccccc2C(=O)c2c1ccc(C(=O)N1CCCCC1)c2NCCO,-0.5,0.5,.,1.4,-5.3,.
Cc1nn(-c2ccccc2)c(Cl)c1/C=N/NC(=O)CNC(=O)c1ccccc1Cl,4.7,.,-1.0,-0.3,-3.2,43.9*
CCC(/C=C1\Sc2ccc(OC)cc2N1CCO)=C\c1sc2ccc(OC)cc2[n+]1CCO,2.8,-0.8,-1.7,5.6,?,0.2
CCC(c1ccccc1)C(CC)c1cc(O)c(O)c(O)c1 (stereo not drawn),-13.4,-6.2,7.4,0.2,-4.3,43.0*
COc1ccc(OCC(=O)Nc2ccc(C(=O)Nc3ccccc3C(=O)O)cc2)cc1,-10.5,0.2,23.4*,0.2,-4.3,-0.4
CCCC#Cc1ccc2c(c1)O[C@H](CN(C)C(=O)C1CC1)[C@@H](C)CN([C@@H](C)CO)S2(=O)=O,.,3.1,-1.8,.,.,0.0
COCC#Cc1ccc2c(c1)O[C@@H](CN(C)C(=O)Nc1ccc(OC)cc1)[C@H](C)CN([C@@H](C)CO)S2(=O)=O,.,-1.0,4.0,.,.,-0.1
O=C(C[C@@H]1C=C[C@@H](NS(=O)(=O)c2ccc(F)cc2)[C@H](CO)O1)NCc1ccccc1F,.,.,-3.4,.,.,.
O=C(C[C@@H]1C[C@H]2c3cc(NS(=O)(=O)c4ccc(F)cc4)ccc3O[C@H]2[C@H](CO)O1)NCc1ccccc1,.,4.2,-3.4,.,.,0.1
Cc1cc2ccccc2n2c(SCC(=O)Nc3ccc(S(=O)(=O)N4CCCCC4)cc3)nnc12,3.1,.,.,0.5,-10.0,.
C[C@H](CO)N1C[C@H](C)[C@@H](CN(C)CC2CCCC2)Oc2cc(Br)ccc2S1(=O)=O,.,7.2,15.9*,.,.,-0.1
Cc1cc(C(=O)Nc2cccc(S(=O)(=O)N3CCCCC3)c2)c2ccccc2n1,-12.4,2.0,-2.9,-1.1,-9.1,0.1
Cc1csc(NC(=O)CSc2sc3c(O)cc(=O)[nH]c3c2C#N)n1,1.8,-1.2,41.6*,-4.4,-9.1,0.2
CN(C)c1ccc(C2Nc3ccccc3C(=O)N2NS(C)(=O)=O)cc1 (stereo not drawn),-10.2,0.3,31.4*,1.9,-11.3,0.0
COc1ccc(Cl)cc1C(=O)NNC(=O)CSc1nnc2ccccn12,7.4,-165.2,0.4,1.4,-1.8,44.3*
C[C@H]1CN([C@@H](C)CO)S(=O)(=O)c2ccc(-c3ccc(C(=O)N(C)C)cc3)cc2O[C@@H]1CN(C)C(=O)Nc1ccccc1F,.,-0.5,-10.4,.,.,0.1
SMILES,PvdQ acylase,PglD DTNB,SIRT5 inh,CDK5 inh,dFosB act,FGF22 binding
C[C@@H]1CN([C@H](C)CO)C(=O)c2cccc(N(C)C)c2O[C@H]1CN(C)S(C)(=O)=O,.,-5.8,-1.2,.,.,-0.1
CCOc1ccccc1NC(=O)NCc1cccnc1,-9.1,.,-3.7,0.0,-2.0,42.9*
COc1ccc2c3c(n(C)c2c1)[C@H](CO)N(C(=O)CN1CCOCC1)CC31CN(C(=O)CC2CC2)C1,.,.,-1.1,.,.,0.0
CCCCSc1n[nH]c(=S)c2nc[nH]c12,10.1,2.0,.,4.5,0.3,43.0*
COc1ccc(-c2ccc3n(c2=O)C[C@@H]2[C@@H](CO)[C@H](C(=O)NCC4CC4)[C@H]3N2S(C)(=O)=O)cc1,.,-1.9,-92.7,.,.,0.0
CCCc1nc(SCC(=O)Nc2cc(C)on2)c2ccccc2n1,-7.0,-3.3,.,0.3,0.1,.
CN1C(=O)c2cc(NS(=O)(=O)c3ccc(F)cc3)ccc2OC[C@H]2O[C@@H](CC(=O)NCC(F)(F)F)CC[C@H]21,.,4.2,-0.8,.,.,-0.3
Cn1c(COc2ccccc2O)[n+](C)c2ccccc21,20.7,5.0,-5.2,1.3,5.0,-0.3
CC(=O)c1ccc(NC(=O)CSc2nc3[nH]ncc3c(=O)[nH]2)cc1,5.4,1.0,11.8,1.5,15.3,-0.1
Cc1ccc(-c2nnn(CC(=O)N(CC3CCCO3)C(C(=O)NC3CCCCC3)c3ccc(F)cc3)n2)o1 (stereo not drawn),6.2,-3.1,.,2.4,24.8*,.
CCCCn1c(N)c(N(CC(C)C)C(=O)C2CCN(S(=O)(=O)c3ccc(C)c(C)c3)CC2)c(=O)[nH]c1=O,-9.9,4.2,0.8,-1.0,?,-0.3
O=C(COC(=O)c1ccccc1C(=O)c1ccc(Cl)cc1)NC(c1ccccc1)c1ccccc1,9.3,.,-3.4,0.9,-2.3,43.2*
Cc1ccccc1Nc1n[nH]c(=S)s1,.,1.2,3.1,.,.,-0.4
O=C(c1ccccn1)N1CCN(S(=O)(=O)c2ccccc2)CC1,-9.7,3.7,9.7,1.8,0.9,43.2*
COc1ccc(CCCc2nnc(SCc3nc4ccccc4c(=O)[nH]3)n2C)cc1C,7.8,-0.6,-0.8,0.1,-10.3,42.9*
CC(C(=O)c1ccccc1)C(O)c1ccccn1 (stereo not drawn),-18.9,6.9,.,-1.2,-2.2,43.9*
CN(C)CCc1cc2c(c3c1ccc1ccccc13)OCO2,11.9,5.1,-9.7,1.1,46.9*,-0.1
